We go through nine compounds from PubChem BioAssay (NCI).

Common to all, as to assay: NCI-60 one-dose screen, 48 h (100 = growth as untreated, 0 = no growth, -100 = all killed)
Test [1] deals with SK-MEL-2 melanoma. As to conditions: 10 µM unless noted.
The subject of test [2] is EKVX NSCLC. As to conditions: 10 µM unless noted.
In test [3] the test system is SN12C renal. As to conditions: 10 µM unless noted.
For test [4], the system named is UO-31 renal. As to conditions: 10 µM unless noted.
For test [5], the system named is TK-10 renal. As to conditions: 10 µM unless noted.
The subject of test [6] is ACHN renal. As to conditions: 10 µM unless noted.
Test [7] deals with A498 renal. As to conditions: 10 µM unless noted.
The subject of test [8] is CCRF-CEM leukemia. As to conditions: 10 µM unless noted.
Test [9] concerns MOLT-4 leukemia. As to conditions: 10 µM unless noted.
Test [10] relates to RPMI-8226 leukemia. As to conditions: 10 µM unless noted.
For test [11], the system named is OVCAR-8 ovarian. As to conditions: 10 µM unless noted.
The test system of test [12] is OVCAR-5 ovarian. To be noted: 10 µM unless noted.
Test [13] deals with OVCAR-4 ovarian. To be noted: 10 µM unless noted.
The test system of test [14] is SK-OV-3 ovarian. As to conditions: 10 µM unless noted.
Test [15] concerns IGROV1 ovarian. As to conditions: 10 µM unless noted.
Test [16] relates to OVCAR-3 ovarian. To be noted: 10 µM unless noted.
Test [17] deals with HS 578T breast. To be noted: 10 µM.
Test [18] concerns NCI/ADR-RES ovarian. As to conditions: 10 µM unless noted.
The subject of test [19] is SR leukemia. To be noted: 10 µM unless noted.
Test [20] concerns CAKI-1 renal. To be noted: 10 µM unless noted.

Compounds without any hit were thinned out: in the full panel of roughly 83,000, 20% have a hit.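 Single-dose data. Exposure time 48 hours. Values below 10 considered active.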 Values without a mark were called inactive. Active and inactive are the calls of the source.

In the case of `COc1ccc(-c2nnc(SCC(=O)Nc3ccc(C(=O)/C=C/c4ccc(Cl)cc4)cc3)n2-c2ccccc2)cc1`, the growth in test [1] was 100%; in [2] it was 102%; in test [3], 101%; in test [4], 73.8%; in test [5] it was 109%; in [6], 107%. Further, the growth in [7] was 116%; in [8] it was 86.5%; in test [9], 81.5%; in test [10], 83.8%; in [11] it was 100%; in [12] it was 107%. The growth is 92.4% in test [13]; 99.5% in [14]; 93.5% in test [15]; 97.8% in test [16]; 96.9% in test [17]; 102% in test [18].
Consider `Cn1c(=O)c2[nH]c(Cc3ccc4c(c3)OCO4)nc2n(C)c1=O`, for which the growth in test [1] is 122%; in test [2], 97.8%; in test [3], 95.1%; in test [4], 93.5%; in test [5], 113%; in [6] it was 92.1%. For the same compound, the growth was 87% in [8]; 122% in test [9]; 120% in [19]; 88.8% in test [10]; 105% in test [11]; 90.5% in test [12]. For the same compound, the growth was 88.2% in test [13]; 107% in test [14]; 106% in test [15]; 104% in [16]; 107% in test [18].
For the compound `O=C(Nc1cnc(C(F)(F)F)cn1)c1cc(Cl)ccc1O`, the growth is -27.6% (active) in [1]; 7.75% (active) in test [2]; 5.36% (active) in test [3]; -5.6% (active) in [4]; 1.77% (active) in [5]; 3.85% (active) in test [6]. The growth in [7] is -53.5% (active); in test [8], 14.9%; in test [9] it was 1.24% (active); in [10] it was -21.7% (active); in test [11] it was 4.89% (active); in test [12], 28.3%. The growth in [13] was 14%; in [14], -5.59% (active); in [15], 23.8%; in test [16], 15.6%; in test [18], 8.26% (active).
Regarding `C=CCn1c(SCC(=O)Nc2ccc(C(=O)/C=C/c3ccc(Cl)cc3)cc2)nnc1-c1ccc(Cl)cc1`, the growth was 100% in [1]; 86.6% in test [2]; 78.8% in [3]; 61.7% in [4]; 90.8% in test [5]; 101% in test [6]. Besides, the growth was 83.8% in [7]; 96.5% in test [8]; 68.4% in test [9]; 17.2% in [10]; 87.9% in test [11]; 104% in test [12]. Further, the growth was 94.8% in test [13]; 92% in [14]; 79.5% in test [15]; 89.1% in test [16]; 84.8% in test [17]; 80.5% in test [18].
`CCN(CC)CCNc1c(C)cc(CO)c(Cl)c1C`: the growth in test [1] was 112%; in [2] it was 110%; in [3], 97.7%; in [4], 111%; in test [5], 106%; in [6], 106%. The growth in test [20] is 104%; in test [8], 101%; in [19], 104%; in test [10], 105%; in [11], 90.3%; in [12], 117%. Further, the growth was 103% in test [13]; 120% in test [14]; 64.8% in [15]; 117% in [16]; 107% in test [17]; 101% in test [18].
On to `CCNS(=O)(=O)c1ccc(C)cc1`, for which the growth in test [1] was 116%; in test [2], 106%; in [3] it was 98.5%; in test [4], 97.3%; in test [5], 115%; in [6], 96.4%. Besides, the growth in [8] is 89.7%; in test [9], 95.9%; in test [19] it was 122%; in test [10], 99.1%; in [11], 100%; in [12] it was 97.2%. Also, the growth is 103% in [13]; 112% in test [14]; 98.3% in test [15]; 111% in test [16]; 108% in test [18].
With `SCc1ccc(CS)cc1`, the growth in test [1] was 108%; in test [2], 104%; in test [3], 100%; in test [4], 85.6%; in [5], 115%; in test [6], 102%. Moreover, the growth is 98% in test [8]; 103% in test [10]; 98.4% in test [11]; 95.9% in test [12]; 101% in [13]; 104% in test [14]. The values for the growth in test [16] and in test [18] were 115% and 109%, respectively.
Turning to `CN(CCO)c1ccc(N2Cc3ccccc3OC3=C2C(=O)c2c(O)ccc(O)c2C3=O)cn1`, the growth was -54.4% (active) in test [1]; -38.5% (active) in [2]; -90.9% (active) in [3]; -100% (active) in [4]; -98.5% (active) in test [5]; -100% (active) in test [6]. In addition, the growth in test [7] is -48.2% (active); in [8] it was -12.2% (active); in test [9], -30.6% (active); in [10], -16.2% (active); in test [11], 1.86% (active); in test [12] it was -59.8% (active). Moreover, the growth in test [13] was -97.5% (active); in test [14] it was -3.73% (active); in test [15] it was -72.7% (active); in test [16], -99.7% (active); in test [17], 28.4%; in test [18] it was -2.37% (active).
For `COc1ccc(/C=C/C(=O)c2ccc(NC(=O)CSc3nnc(-c4ccc(Cl)cc4)n3-c3ccccc3)cc2)cc1`, the growth in test [1] is 104%; in test [2] it was 89.4%; in test [3] it was 91.2%; in [4] it was 79.8%; in test [5], 113%; in test [6] it was 103%. Besides, the growth in test [7] was 84.6%; in test [8], 94.9%; in test [10], 60.4%; in test [11], 84.6%; in test [13], 99.5%; in test [14], 104%. For the same compound, the results for the growth in test [15], in test [17] and in [18] were 103%, 97.1% and 93.9%, respectively.
